# Among all 310,000 compounds or so, about 14,000 (4.5%) showed an effect of 50% or more. Effects have a minus sign here. The list comes from a sample in which strong results are over-represented; it also holds similar structures and randomly drawn compounds.
# Target: human ether-à-go-go-related gene (hERG) potassium channel (human, UniProt Q12809)
# Experiment: primary screen, population patch clamp on CHO cells stably expressing hERG; higher = less effect of the substance
# 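Also: peak tail current of the secondary pulse compared with the same well before compound.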
# human ether-à-go-go-related gene (hERG) potassium channel, sequence (Q12809 whole entry, looked up): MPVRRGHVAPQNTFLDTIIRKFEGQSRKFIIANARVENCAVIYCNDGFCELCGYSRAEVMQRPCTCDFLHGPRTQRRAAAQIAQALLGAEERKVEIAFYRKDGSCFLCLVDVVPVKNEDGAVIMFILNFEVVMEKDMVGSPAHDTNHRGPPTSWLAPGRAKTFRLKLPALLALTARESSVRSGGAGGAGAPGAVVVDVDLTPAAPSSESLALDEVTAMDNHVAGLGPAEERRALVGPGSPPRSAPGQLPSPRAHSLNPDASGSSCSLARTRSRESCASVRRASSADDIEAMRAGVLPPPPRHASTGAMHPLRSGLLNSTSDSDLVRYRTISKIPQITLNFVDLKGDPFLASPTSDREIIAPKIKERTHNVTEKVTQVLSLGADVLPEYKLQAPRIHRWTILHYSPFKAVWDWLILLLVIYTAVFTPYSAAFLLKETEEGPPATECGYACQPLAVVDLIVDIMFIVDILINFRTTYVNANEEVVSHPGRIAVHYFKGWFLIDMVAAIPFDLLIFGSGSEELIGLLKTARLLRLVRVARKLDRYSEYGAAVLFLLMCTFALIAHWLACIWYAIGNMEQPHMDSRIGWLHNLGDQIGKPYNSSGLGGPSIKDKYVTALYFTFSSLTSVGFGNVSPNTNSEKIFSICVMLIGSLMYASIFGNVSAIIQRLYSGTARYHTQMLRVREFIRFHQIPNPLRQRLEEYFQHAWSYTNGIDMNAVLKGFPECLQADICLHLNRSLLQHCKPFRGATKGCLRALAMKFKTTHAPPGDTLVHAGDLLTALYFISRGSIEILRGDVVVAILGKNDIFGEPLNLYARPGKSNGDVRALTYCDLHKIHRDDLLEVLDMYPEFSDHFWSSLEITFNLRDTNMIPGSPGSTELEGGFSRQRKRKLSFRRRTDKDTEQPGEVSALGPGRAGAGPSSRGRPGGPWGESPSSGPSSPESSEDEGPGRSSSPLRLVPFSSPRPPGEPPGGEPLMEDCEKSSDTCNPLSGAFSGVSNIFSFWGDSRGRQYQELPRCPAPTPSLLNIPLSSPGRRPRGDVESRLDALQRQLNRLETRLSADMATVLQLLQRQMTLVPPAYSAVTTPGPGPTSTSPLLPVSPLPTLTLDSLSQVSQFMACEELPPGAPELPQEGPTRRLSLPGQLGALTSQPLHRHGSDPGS
row,SMILES,"hERG current change (%, negative = inhibition) at 10uM"
1,O=C(c1ccc(F)cc1)N1CCC(C(=O)N2CCN(Cc3ccc4c(c3)OCO4)CC2)CC1,-10.5%
2,c1ccc(C(c2ccccc2)c2noc(CN3CCN(C4CCCC4)CC3)n2)cc1,-70.1%
3,COc1ccc(N(C(C)=O)C2C=CS(=O)(=O)C2)c(OC)c1 (stereo not drawn),9.14%
4,Cc1ccc(N(C(=O)CNC(=O)c2ccco2)C(C(=O)NC2CCCCC2)c2cccnc2)c(C)c1 (stereo not drawn),-71.9%
5,CC(C)OCCCNC(=O)c1cn(C)c2ccc(S(=O)(=O)N(C)C3CCCCC3)cc2c1=O,-22%
6,CCCNc1c(NS(=O)(=O)c2ccc(OC)c(OC)c2)c(=O)oc2ccccc12,-74.1%
7,CC12CCC(C(=O)NC3CCCCC3)([C@H](Br)C1=O)C2(C)C (stereo partly drawn),10.6%
8,CCOc1c2ccc(C(=O)NCCCCc3ccccc3)cc2nn1C,-14.5%
9,COc1ccc(/C=C/C(=O)NCC(=O)N2CCC(N(C)CCN3CCOCC3)CC2)cc1OC,14.7%
10,CCC(=O)Nc1ccc2c(c1)nc(CN1CCCCC1)n2C,15%
11,CC(=O)N1CSCC1C(=O)NNS(=O)(=O)c1cccc(C(F)(F)F)c1 (stereo not drawn),8.58%
12,CCOc1ccc(C(CC(=O)O)NC(=O)C23CC4CC(CC(C4)C2)C3)cc1OC (stereo not drawn),30.2%
13,Cc1ccc2c(COC(=O)c3ccc(NC(=O)CC#N)cc3)cc(=O)oc2c1C,3.63%
14,CC[n+]1ccccc1/C=C/Nc1ccccc1.[I-],-44.7%
15,Cn1cc(CN2CCC(C(O)c3cccs3)CC2)c(-c2ccccc2F)n1 (stereo not drawn),-21.5%
16,CCC(=O)NCc1ccc(-c2nc3ncccc3o2)cc1,13%
17,CCn1c(CNC(=O)Cc2ccc(OC)cc2)nnc1SCC(=O)Nc1nccs1,-5.75%
18,CNc1nc(N)c([N+](=O)[O-])c(NCc2ccccc2)n1,-1.09%
19,CC1=CC(C)(C)N(C(=O)C(C)N2C(=O)c3ccccc3C2=O)c2ccc(C)cc21 (stereo not drawn),2.88%
20,CCN(C(=O)COc1ccccc1)C1CCCCC1,7.42%
21,CCn1c(C(C)NC(=O)c2cccc(C)c2)nc2ccccc21 (stereo not drawn),-19.6%

row,SMILES,"hERG current change (%, negative = inhibition) at 10uM"
1,Cc1ccc(N2CC(C(=O)Nc3cccnc3)CC2=O)cc1 (stereo not drawn),-9.42%
2,Cc1ccc(C)c(C(=O)CN2C(=O)c3ccccc3C2=O)c1,9.96%
3,Cc1ccc(-c2nc(CS(=O)CC(=O)NCCCN3CCN(Cc4ccccc4)CC3)c(C)o2)cc1 (stereo not drawn),-38.2%
4,COc1cccc(-c2cccc(NC(=O)C3CCN(CC4CCOC4)CC3)c2)c1 (stereo not drawn),-53.2%
5,CCOC(=O)N/N=C(\C)c1ccc(Oc2ncccn2)cc1,17.1%
6,O=C(c1ccc(Cl)c(S(=O)(=O)N2CCCC2)c1)N1CCN(c2ccccc2F)CC1,-20.6%
7,Cc1ccc(CN2CCN(CC(=O)N=Nc3c(O)[nH]c4ccccc34)CC2)cc1,-73.5%
8,CC(C)c1ccc(NC2CCCN(C(=O)CCN3CCOCC3)C2)cc1 (stereo not drawn),0.518%
9,CN1/C(=C\C=N\O)C(C)(C)c2ccccc21,17.1%
10,O=C(/C=C/c1cccs1)NCc1ccccc1,-2.08%
11,COc1cc(/C=N/n2cnnc2)ccc1OC(=O)c1ccncc1,8%
12,Cc1c(NC(=O)c2cc(-c3ccc(Cl)cc3)on2)c(=O)n(-c2ccccc2)n1C,-55.1%
13,COC(=O)c1ccc(NC(=O)COc2cccc(-n3cnnn3)c2)cc1,6.77%
14,O=C(NC1=NCCS1)C1CCN(S(=O)(=O)c2ccccc2C(F)(F)F)CC1,6.92%
15,COc1ccc(OCCN2CCN(C(=O)c3ccc(OC(F)F)c(OC)c3)CC2)cc1,-72.6%
16,c1ccc(CNc2ncnc3sccc23)cc1,9.9%
17,Cc1ccc(N2CCN(CC(O)COc3ccccc3)CC2)cc1 (stereo not drawn),-50.9%
18,Cc1oc(-c2ccc(Cl)cc2)nc1CS(=O)CC(=O)NCCCN1CCOCC1 (stereo not drawn),-3.95%
19,COc1ccc(NC(=O)CNC(=O)C2CCCCC2)cc1,18.1%
20,Cc1ccccc1NC(=O)CN1CCN(C(=O)c2ccco2)CC1,-29.4%
21,CCN1CCN(c2ncnc3sc(C(=O)Nc4ccccc4F)c(C)c23)CC1,-67%

# — paper PMC4336329 (PLoS ONE, 2015)
